For some of these results: Entries with a potency or affinity are not part of this list. The source made the active and inactive calls. Unless noted, the rule behind the calls is not given here.
Experiments:
[1] = antimalarial activity against Dd2 strain (AID 2302;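 active = growth inhibition above 50% at the single 2 µM test dose, taken to imply half-maximal potency below 2 µM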;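 note: 0% = DMSO untreated growth and 100% = chloroquine plus artemisinin killed control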); details: P. falciparum Dd2 in RBCs, LDH growth readout, 72 h; at 2 µM; hits give high values
[2] = HepG2 cytotoxicity, primary screen, cytotoxicity control for P. falciparum antimalarial project, cell-based, ATP luminescence (AID 2303;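 active = inhibition above 50%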;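 note: 0% = DMSO wells and 100% = digitonin-killed cells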); details: HepG2 viability, 24-48 h, at 10 µM, hits give high values
[3] = biological target: L-lactate dehydrogenase (Plasmodium falciparum (isolate CDC / Honduras)) (UniProt Q27743); assay: PfLDH activity inhibition – cell lysate, 3D7 strain, counter-screen for P. falciparum growth inhibition project (AID 2304);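 note: 0% = vehicle and 100% = reference inhibitor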; details: P. falciparum 3D7 crude extract, LDH APAD/NBT absorbance; at 2 µM; hits give high values
[4] = inhibition of 3D7 malaria parasite growth – strain 3D7 (AID 2306);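 note: 0% = DMSO wells and 100% = chloroquine plus artemisinin control wells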; details: P. falciparum 3D7 erythrocytic growth, LDH absorbance, 72 h; at 2 µM; hits give high values
[5] = biological target: Calcium-dependent protein kinase 1 (Plasmodium falciparum (isolate 3D7)) (UniProt P62344); assay: PfCDPK1 kinase inhibitors, biochemical, TCAMS library (AID 1159585; cut-off not given, nearly all actives have IC50 up to about 0.98 µM;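 note: inhibitors leave more ATP so luminescence rises with inhibition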); details: recombinant PfCDPK1, Kinase-Glo ATP depletion luminescence
[6] = biological target: Plasmodium falciparum protein kinase 6 (PK6, PF3D7_1337100) (UniProt Q8IDW1); assay: PfPK6 kinase inhibitors, biochemical, TCAMS library (AID 1159586); details: recombinant PfPK6, Kinase-Glo ATP depletion luminescence
[7] = biological target: Protein kinase 7 (PK7), Plasmodium falciparum 3D7 (PF3D7_0213400) (UniProt Q7YTF7); assay: inhibition of Plasmodium PK7 catalytic activity – biochemical, TCAMS antimalarial set, Kinase-Glo luminescence (AID 1159587); details: recombinant PfPK7, Kinase-Glo ATP depletion luminescence
[8] = biological target: Calcium-dependent protein kinase 4 (Plasmodium falciparum (isolate 3D7)) (UniProt Q8IBS5); assay: PfCDPK4 kinase inhibitors, biochemical, TCAMS library (AID 1159588; cut-off not given, nearly all actives have IC50 up to about 0.91 µM); details: recombinant PfCDPK4, Kinase-Glo ATP depletion luminescence
Chain of Calcium-dependent protein kinase 4 (Plasmodium falciparum (isolate 3D7)) (Q8IBS5 whole entry, looked up): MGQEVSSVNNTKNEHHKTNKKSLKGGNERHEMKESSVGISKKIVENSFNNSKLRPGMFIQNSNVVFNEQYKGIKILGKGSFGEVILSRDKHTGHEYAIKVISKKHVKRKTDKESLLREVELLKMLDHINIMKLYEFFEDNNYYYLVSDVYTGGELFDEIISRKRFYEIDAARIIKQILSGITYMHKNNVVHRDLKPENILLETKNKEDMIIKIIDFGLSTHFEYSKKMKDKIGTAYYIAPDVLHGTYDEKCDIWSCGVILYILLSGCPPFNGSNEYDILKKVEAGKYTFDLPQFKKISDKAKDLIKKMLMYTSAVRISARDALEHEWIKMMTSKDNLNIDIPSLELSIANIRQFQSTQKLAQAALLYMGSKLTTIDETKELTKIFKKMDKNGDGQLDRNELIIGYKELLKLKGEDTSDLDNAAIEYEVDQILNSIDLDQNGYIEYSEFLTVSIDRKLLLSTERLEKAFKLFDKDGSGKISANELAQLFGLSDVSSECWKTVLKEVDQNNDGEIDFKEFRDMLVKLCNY

Chain of Calcium-dependent protein kinase 1 (Plasmodium falciparum (isolate 3D7)) (P62344 whole entry, looked up): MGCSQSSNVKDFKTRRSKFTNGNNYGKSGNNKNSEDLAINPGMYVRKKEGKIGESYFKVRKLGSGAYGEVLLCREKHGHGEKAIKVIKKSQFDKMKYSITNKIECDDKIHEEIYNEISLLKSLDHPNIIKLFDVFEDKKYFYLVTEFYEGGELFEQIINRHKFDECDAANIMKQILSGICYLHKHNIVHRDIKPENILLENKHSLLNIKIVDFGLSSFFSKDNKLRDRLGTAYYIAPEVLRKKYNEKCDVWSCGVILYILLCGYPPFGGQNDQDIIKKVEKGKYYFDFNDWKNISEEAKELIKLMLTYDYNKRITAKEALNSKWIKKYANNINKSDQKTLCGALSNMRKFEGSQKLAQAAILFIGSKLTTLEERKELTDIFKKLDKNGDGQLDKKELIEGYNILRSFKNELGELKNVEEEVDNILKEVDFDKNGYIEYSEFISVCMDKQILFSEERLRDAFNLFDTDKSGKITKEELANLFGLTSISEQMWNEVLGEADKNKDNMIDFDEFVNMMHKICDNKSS
Chain of Plasmodium falciparum protein kinase 6 (PK6, PF3D7_1337100) (Q8IDW1 1-305): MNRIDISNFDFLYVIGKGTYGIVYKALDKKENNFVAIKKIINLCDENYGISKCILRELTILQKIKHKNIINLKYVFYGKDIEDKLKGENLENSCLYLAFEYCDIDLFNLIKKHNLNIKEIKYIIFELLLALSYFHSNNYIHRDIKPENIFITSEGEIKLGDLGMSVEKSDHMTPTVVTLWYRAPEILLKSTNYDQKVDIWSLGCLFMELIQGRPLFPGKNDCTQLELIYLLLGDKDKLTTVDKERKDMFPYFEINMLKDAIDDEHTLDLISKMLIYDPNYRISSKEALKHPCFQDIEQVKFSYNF
Chain of Protein kinase 7 (PK7), Plasmodium falciparum 3D7 (PF3D7_0213400) (Q7YTF7 1-343): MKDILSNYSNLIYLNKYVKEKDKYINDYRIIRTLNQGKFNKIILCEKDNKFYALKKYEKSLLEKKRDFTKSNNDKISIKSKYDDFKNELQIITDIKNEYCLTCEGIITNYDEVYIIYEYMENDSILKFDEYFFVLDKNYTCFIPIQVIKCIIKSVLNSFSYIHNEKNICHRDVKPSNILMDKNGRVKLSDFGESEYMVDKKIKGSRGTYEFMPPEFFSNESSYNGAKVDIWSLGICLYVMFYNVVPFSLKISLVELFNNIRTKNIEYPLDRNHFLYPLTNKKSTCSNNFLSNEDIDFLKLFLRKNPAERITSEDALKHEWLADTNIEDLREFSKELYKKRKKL
Chain of L-lactate dehydrogenase (Plasmodium falciparum (isolate CDC / Honduras)) (Q27743 whole entry, looked up): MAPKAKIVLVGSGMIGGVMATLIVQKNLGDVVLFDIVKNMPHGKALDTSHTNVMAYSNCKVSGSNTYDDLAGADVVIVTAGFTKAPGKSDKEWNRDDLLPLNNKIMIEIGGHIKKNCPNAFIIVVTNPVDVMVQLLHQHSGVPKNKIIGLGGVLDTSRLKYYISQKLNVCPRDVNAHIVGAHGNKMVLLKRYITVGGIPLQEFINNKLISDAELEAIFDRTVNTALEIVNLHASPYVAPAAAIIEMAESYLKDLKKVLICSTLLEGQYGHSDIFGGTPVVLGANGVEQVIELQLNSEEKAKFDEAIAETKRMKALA

O=C(NC1CCN(Cc2ccc(Cl)cc2)CC1)c1cn(-c2ccccc2)nc1-c1cccnc1
active: growth inhibition [4] 93%
inactive: growth inhibition [1] 9% | inhibition [2] 13% | inhibition [3] -2% | outcome [5] | outcome [6] | outcome [7] | outcome [8]

CC(C)(C)c1ccc(C(=O)Nc2ccc(NC(=O)c3ccc([N+](=O)[O-])o3)cc2)cc1
active: growth inhibition [4] 81%
inactive: growth inhibition [1] 4% | inhibition [2] -2% | inhibition [3] 2% | outcome [5] | outcome [6] | outcome [7] | outcome [8]

COc1ccc(N2CCN(CCCCNC(=O)c3ccc(NC(=O)c4cccc(Cl)c4)cc3)CC2)c(OC)c1
active: growth inhibition [4] 101%
inactive: growth inhibition [1] 33% | inhibition [2] 18% | inhibition [3] 0% | outcome [5] | outcome [6] | outcome [7] | outcome [8]

O=S(=O)(c1ccccc1C(F)(F)F)C1C[C@H]2CC[C@@H](C1)N2S(=O)(=O)c1ccc(Cl)c(C(F)(F)F)c1 (stereo not given in full)
inactive: inhibition [2] 4% | inhibition [3] -3% | outcome [5] | outcome [6] | outcome [7] | outcome [8]
active: growth inhibition [1] 99% | growth inhibition [4] 97%

O=c1ccc2ccc(F)c3c2n1CC3CN1CCC(NCc2cccc(-c3ccccc3F)c2)CC1 (stereo not given)
active: growth inhibition [4] 100%
inactive: growth inhibition [1] 6% | inhibition [2] 29% | inhibition [3] -1% | outcome [5] | outcome [6] | outcome [7] | outcome [8]

COc1ccc2ccccc2c1C=NNc1ccnc2ccc(F)cc12
active: growth inhibition [4] 87%
inactive: growth inhibition [1] 10% | inhibition [2] 11% | inhibition [3] -2% | outcome [5] | outcome [6] | outcome [7] | outcome [8]

COc1ccc(-c2nccc(NC(N)=NCc3ccccc3)n2)cc1
inactive: growth inhibition [1] 21% | inhibition [2] 27% | inhibition [3] 1% | outcome [5] | outcome [6] | outcome [7] | outcome [8]
active: growth inhibition [4] 83%

CCC(CCON1C(N)=NC(N)=NC1(C)C)c1ccc(Cl)cc1 (stereo not given)
active: growth inhibition [1] 95% | inhibition [2] 66% | growth inhibition [4] 94%
inactive: inhibition [3] 1% | outcome [5] | outcome [6] | outcome [7] | outcome [8]

O=C(NCCc1cccc(F)c1)c1ccc(N2CCN(c3ccncc3)CC2)cn1
inactive: growth inhibition [1] 7% | inhibition [2] 4% | inhibition [3] -3% | outcome [5] | outcome [6] | outcome [7] | outcome [8]
active: growth inhibition [4] 94%

CN(C)S(=O)(=O)c1ccc(N2C(=O)[C@@H]3[C@H](C2=O)[C@@]2(c4ccccc4)C(=O)[C@]3(c3ccccc3)C(c3ccccc3)=C2c2ccccc2)cc1
active: growth inhibition [1] 63% | growth inhibition [4] 92%
inactive: inhibition [2] -10% | inhibition [3] 3% | outcome [5] | outcome [6] | outcome [7] | outcome [8]

Cc1cc(Nc2ncc3c(n2)N(C2CCC2)CC3)ccc1N1CCN(C)CC1
inactive: inhibition [2] 27% | inhibition [3] -2% | outcome [5] | outcome [6] | outcome [7] | outcome [8]
active: growth inhibition [1] 100% | growth inhibition [4] 101%

COc1ccc(CCNCCCCCCNCCc2ccc(-c3ccccc3)cc2)cc1OC
active: inhibition [2] 100% | growth inhibition [4] 99%
inactive: growth inhibition [1] 35% | inhibition [3] 1% | outcome [5] | outcome [6] | outcome [7] | outcome [8]

Cc1nc(N)nc(N)c1OCCCOc1cccc(Cl)c1Cl
active: growth inhibition [1] 95% | inhibition [2] 59% | growth inhibition [4] 93%
inactive: inhibition [3] -2% | outcome [5] | outcome [6] | outcome [7] | outcome [8]

CC(=O)Nc1ccc([N+](=O)[O-])c2c(Br)cccc12
inactive: growth inhibition [1] -1% | inhibition [2] -3% | inhibition [3] -4% | outcome [5] | outcome [6] | outcome [7] | outcome [8]
active: growth inhibition [4] 100%

O=C(NCCCCN1CCC(c2ccc3c(c2OCC2CC2)CCCC3)CC1)c1ccc(NC(=O)c2ccc(Cl)cc2)cc1
inactive: inhibition [2] 23% | inhibition [3] -4% | outcome [5] | outcome [6] | outcome [7] | outcome [8]
active: growth inhibition [1] 93% | growth inhibition [4] 101%

Cc1cc(NCCCN2CCCC2=O)n2c(nc3ccccc32)c1C#N
active: growth inhibition [4] 93%
inactive: growth inhibition [1] 48% | inhibition [2] 4% | inhibition [3] -1% | outcome [5] | outcome [6] | outcome [7] | outcome [8]

COc1ccccc1C1CCN(C2CCC(NC(=O)/C=C/c3ccc(F)c(F)c3)CC2)CC1 (stereo not given)
active: growth inhibition [4] 94%
inactive: growth inhibition [1] 9% | inhibition [2] 49% | inhibition [3] 1% | outcome [5] | outcome [6] | outcome [7] | outcome [8]

CC1(C)N=C(N)N=C(N)N1OCCCCON1C(N)=NC(N)=NC1(C)C
active: growth inhibition [1] 95% | inhibition [2] 54% | growth inhibition [4] 97%
inactive: inhibition [3] 4% | outcome [5] | outcome [6] | outcome [7] | outcome [8]

CCc1cn2c3c(cc(C(=O)N[C@@H](Cc4ccccc4)[C@H](O)CNC4CCCCC4)cc13)N(C)S(=O)(=O)C2
active: growth inhibition [1] 99% | growth inhibition [4] 99%
inactive: inhibition [2] 20% | inhibition [3] 0% | outcome [5] | outcome [6] | outcome [7] | outcome [8]

N=C(N)c1cc(Br)cc(NC(=O)Nc2cc(Br)cc(C(=N)N)c2)c1
active: growth inhibition [1] 76% | growth inhibition [4] 93%
inactive: inhibition [2] 0% | inhibition [3] -4% | outcome [5] | outcome [6] | outcome [7] | outcome [8]

Source: PubChem BioAssay
